# A selection: hits, their analogues and other compounds. The true share with any hit is near 3.5%.
# FBW7 act: human FBW7 E3 ligase activation, primary screen; Q969H0; AlphaScreen FBW7–phospho-cyclin E peptide binding, activator screen; normalized activity (activation), % at 26.1 µM; 650,000 tested, 0.13% active; in the data active means normalized activity above about 1.9%;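 further: purified mutant Fbw7 with reduced substrate affinity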
# Target sequence (Q969H0 whole entry, looked up): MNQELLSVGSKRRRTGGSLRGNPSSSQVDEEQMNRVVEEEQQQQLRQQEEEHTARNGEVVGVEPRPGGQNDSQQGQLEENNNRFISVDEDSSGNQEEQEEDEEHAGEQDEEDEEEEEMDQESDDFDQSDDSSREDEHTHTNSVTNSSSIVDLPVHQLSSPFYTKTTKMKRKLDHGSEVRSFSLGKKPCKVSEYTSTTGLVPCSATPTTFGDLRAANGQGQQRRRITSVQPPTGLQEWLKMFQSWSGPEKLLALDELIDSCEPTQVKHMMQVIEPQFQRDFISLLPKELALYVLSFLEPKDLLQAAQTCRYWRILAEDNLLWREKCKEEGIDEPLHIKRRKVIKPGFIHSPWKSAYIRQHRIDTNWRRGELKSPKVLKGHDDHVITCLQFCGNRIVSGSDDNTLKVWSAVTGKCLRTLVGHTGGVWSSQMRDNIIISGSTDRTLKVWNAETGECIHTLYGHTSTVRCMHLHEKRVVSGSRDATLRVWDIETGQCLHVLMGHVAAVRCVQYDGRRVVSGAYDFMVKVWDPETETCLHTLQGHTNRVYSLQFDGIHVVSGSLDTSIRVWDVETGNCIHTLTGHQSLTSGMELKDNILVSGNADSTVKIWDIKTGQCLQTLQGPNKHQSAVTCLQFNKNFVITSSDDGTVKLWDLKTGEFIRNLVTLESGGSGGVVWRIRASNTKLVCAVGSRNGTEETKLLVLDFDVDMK
# TEAD-YAP inh: TEAD-YAP interaction inhibition; inhibition, % at 9.12 µM; HEK-TIYL cells, TEAD-Gal4/YAP UAS-luciferase luminescence; 640,000 tested, 1.4% active; in the data active means inhibition above about 32%;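 further: 0% = median of test compound wells and 100% = reference inhibitor wells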
# GPR151 activ: human GPR151 activation | PathHunter beta-arrestin GPR151 cells, luminescence | activation, % at 11.2 µM | 650,000 tested, 1% active | AID 1508602; in the data active means activation above about 4.9%;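 further: 0% = median of compound wells and 100% = cells with positive control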
# MITF inh: human MITF inhibition, primary screen. O75030. AlphaScreen MITF homodimerization, bead proximity signal. inhibition, % at 2.6 µM. 650,000 tested, 0.91% active. AID 1259374; in the data active means inhibition above about 50%;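 further: 0% = vehicle wells with protein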
# GPR151 conf act: confirmation of human GPR151 activators. shares compounds with GPR151 activ. GPR151 PathHunter beta-arrestin cells, luminescence, 90 min; % of EA-reagent control over plate median. activation, % at 11.2 µM. 6,700 tested, under 10 active;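 active means mean percent activation across replicates above the confirmation screen cutoff of 4.91%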
# GPR119 ag: counter-screen for GPR151 activators: effect on human GPR119; 6,700 tested, 0.3% active; activation, % at 11.2 µM; AID 1508611; GPR119 PathHunter beta-arrestin cells, luminescence, 90 min; 0 = compound-well median, 100 = enzyme-acceptor control; shares compounds with GPR151 activ;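 active means mean percent activation in the counterscreen above 29.09%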;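 further: counterscreen on off-target GPR119 to flag nonselective hits from the GPR151 activator screen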
# Numbers without * were called inactive; i = inactive; . = not tested or not shown.
SMILES,FBW7 act,TEAD-YAP inh,GPR151 activ,MITF inh,GPR151 conf act,GPR119 ag
COc1cc(C2C(C(=O)OC3CCCCC3)=C(C)NC3=C2C(=O)CC(C)(C)C3)cc(OC)c1OC (centres undefined),0.1,-5.0,12.4*,-8.6,-0.3,6.2
COc1ccc(OC)c(NC(=O)CCN(C)Cc2ccccc2)c1,-0.2,-5.5,10.9*,-2.5,0.0,-8.1
CS(=O)(=O)N(CC(=O)Nc1cccc(F)c1)Cc1ccccc1,-0.2,22.5,6.3*,12.0,0.2,-0.6
O=C(O)CCCC(=O)N1CCC(N2C(=O)Cc3ccccc32)CC1,-0.3,-5.7,9.2*,-5.5,-0.7,-11.1
CC(=O)Nc1ccc(Nc2cc(C)nc(Nc3ccc(C(F)(F)F)cc3)n2)cc1,-0.1,16.2,5.3*,1.8,-0.2,12.4
COC(=O)c1ccccc1S(=O)(=O)C1CCN(C(=O)Nc2ccc(F)cc2F)CC1,0.0,-4.3,5.0*,7.4,-1.6,-13.4
CCn1c(=O)c2c(nc3n(C)c(C)cn23)n(C)c1=O,-0.1,22.3,8.0*,5.8,0.8,2.5
O=C1OC(c2ccccc2Br)=N/C1=C\c1cccc(Cl)c1Cl,0.0,1.9,0.5,19.1,.,.
Cc1cc(C)c(OCC(=O)Nc2cccc(C)c2C)c(C)c1,-0.1,-13.6,-1.4,-3.5,.,.
O=C(COC(=O)c1ccc(OC(F)F)cc1)Nc1cccnc1Cl,0.4,-3.5,11.5*,12.4,-0.7,4.5
NC(=O)C1(Nc2ccccc2)CCCCC1,0.3,3.6,6.8*,18.6,-0.2,1.3
Cc1ncc2c(c1CNC(=O)Cc1cccs1)CCN(C(=O)CCC1CCCC1)C2,0.4,-7.9,-0.4,9.2,.,.
COc1cc(OC)cc(C(=O)N2CCN(Cc3cccc(Br)c3)CC2)c1,-0.2,5.0,-1.6,41.1,.,.
O=C(O)CCC/C=C/C[C@@H]1[C@@H](/C=C/[C@@H](O)COc2cccc(C(F)(F)F)c2)[C@H](O)C[C@@H]1O,.,.,5.1*,2.0,1.6,7.7
O=C(Nc1ccc(F)cc1F)NC1(C(=O)N2CCCCCC2)CCCCC1,0.0,7.0,-0.8,-3.6,.,.
CCCNC(=O)c1ccnc(NCCCN2CCCC2=O)c1,0.3,2.8,8.2*,27.4,-0.7,-0.4
CCCN(CCC)S(=O)(=O)c1ccc(C(=O)Nc2nc3c(OC)cccc3s2)cc1,0.3,3.7,6.6*,-30.7,0.2,11.9
COc1ccc(C(=O)OCCCOC(=O)c2ccc(OC)cc2OC)c(OC)c1,0.3,-21.0,5.9*,24.1,1.4,7.6
O=C(NCCc1c[nH]c2ccccc12)c1ccc(-c2ccco2)nc1NCc1cccnc1,0.7,10.1,0.9,17.7,.,.
CO[C@@H]1COC(=O)C/C=C/[C@H](C)[C@H](OC)COC(=O)[C@H](C)COC(=O)C/C=C/[C@@H]1C,-0.1,.,5.1*,-1.1,0.9,6.3
COC(=O)c1ccc2c(c1)N(Cc1ccc(C(F)(F)F)o1)C(=O)C(C)O2 (centres undefined),0.0,-1.4,0.3,23.2,.,.
O=C(O)CCCN1C(=O)/C(=C\c2ccccc2)SC1=S,0.6,24.9,-1.1,18.0,.,.
CCOC(=O)/C(N=Nc1cc(Cl)c(OC)cc1OC)=C(\C)O,0.2,6.1,4.9*,-3.0,0.9,7.4
COc1ccc(C(=O)N(Cc2cccs2)C2CC(C)(C)NC(C)(C)C2)cc1,1.1,13.3,7.4*,4.9,0.5,5.0
CC[C@@H]1NC(=O)[C@@H]2C[C@H](NC(=O)c3cc(C(C)(C)C)nn3C)CN2C1=O,0.4,15.4,2.4,8.9,.,.
SMILES,FBW7 act,TEAD-YAP inh,GPR151 activ,MITF inh,GPR151 conf act,GPR119 ag
NS(=O)(=O)c1ccc(NC(=O)COc2ncnc3scc(-c4ccccc4)c23)cc1,0.0,-4.3,5.5*,-11.9,-1.1,1.5
Cc1nc(-c2ccc(S(=O)(=O)N3CCOCC3)cc2)cs1,0.0,0.5,8.6*,3.8,0.3,2.2
CC(C)(C)NC(=O)C(c1ccccn1)N(Cc1ccccc1)C(=O)c1csnn1 (centres undefined),0.6,7.5,4.9*,6.8,-0.4,-3.4
O=[N+]([O-])c1cccc(Cl)c1CSc1nnnn1-c1cccc2ccccc12,0.1,3.7,0.2,14.3,.,.
c1ccc(OCCNc2nc(N3CCOCC3)nc3c2ncn3-c2ccccc2)cc1,0.0,-8.3,-0.5,-2.3,.,.
COc1ccc(C=O)cc1CSc1ccccn1,0.0,12.2,5.3*,8.8,-0.6,-5.6
C=CCNS(=O)(=O)c1cc(C(=O)Nc2ccc(OCC)cc2)ccc1F,0.0,26.4,5.7*,6.6,-0.2,-1.1
O=C1N2CN(C(c3ccccc3)c3ccccc3)CN=C2SC1(CO)CO,-0.2,4.6,7.7*,17.2,-0.8,-6.0
CC(NS(=O)(=O)c1ccc(OCC(=O)Nc2ccccc2Cl)cc1)c1ccccc1 (centres undefined),0.2,-5.0,0.0,1.4,.,.
CCC(C)C(=O)Nc1nc2c(s1)C(=O)CC(C(=O)N(C)Cc1nonc1C)C2 (centres undefined),0.1,-16.6,5.7*,-4.7,0.3,1.9
Cc1ccc(CSc2nc3[nH]ncc3c(=O)n2-c2ccc(C)cc2)cc1,-0.2,-3.8,0.1,-4.6,.,.
Cc1cc(C)n(C(=O)/C=C/c2cccc([N+](=O)[O-])c2)n1,0.0,-11.0,0.8,-2.4,.,.
COc1cccc(CNc2ccc(F)cc2F)c1O,0.0,-1.1,0.3,-7.3,.,.
Cc1ccc(NC(=O)C2CCCN2C(=O)OC(C)(C)C)cc1 (centres undefined),0.0,0.1,-1.9,-5.3,.,.
Clc1cccc(N2CCN(c3ncnc4c3nc3n4CCCCC3)CC2)c1,-0.4,41.4*,12.2*,7.8,1.2,2.2
Cc1ccc2nc(-c3cc(N)ccc3Cl)oc2c1,-0.1,-25.6,-6.0,-7.3,.,.
COc1ccc(/C=N/OC(=O)Nc2ccc(Cl)cc2)cc1OC,0.0,-10.6,1.0,18.8,.,.
Cc1sc2nc(C(C)C)n3c(=O)n(Cc4ccccn4)nc3c2c1C,-0.1,-2.5,12.6*,-3.0,-0.7,1.1
Cn1cccc1/C=N/NC(=O)c1nc(N)n[nH]1,-0.4,-14.2,-1.2,-3.0,.,.
CCCCNCCCCCOc1ccc([N+](=O)[O-])cc1,1.3,1.2,1.1,21.8,.,.
Cc1cccc(-n2nnnc2SCC(=O)NN2C(=O)NC(C)(c3ccccc3)C2=O)c1 (centres undefined),-0.1,8.1,6.9*,-8.4,1.0,12.1
